MLL AF4-AF9 inh: MLL-AF4/AF9 protein interaction inhibition. inhibition, % at 10 µM. AlphaScreen, biotin-AF4 peptide binding to FLAG-AF9. AID 651704. P42568. 350,000 compounds, 0.47% hits;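 active = every replicate reaching a set inhibition limit, whatever the replicate mean, cut at about 25% in these data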
Target sequence (P42568 whole entry, looked up): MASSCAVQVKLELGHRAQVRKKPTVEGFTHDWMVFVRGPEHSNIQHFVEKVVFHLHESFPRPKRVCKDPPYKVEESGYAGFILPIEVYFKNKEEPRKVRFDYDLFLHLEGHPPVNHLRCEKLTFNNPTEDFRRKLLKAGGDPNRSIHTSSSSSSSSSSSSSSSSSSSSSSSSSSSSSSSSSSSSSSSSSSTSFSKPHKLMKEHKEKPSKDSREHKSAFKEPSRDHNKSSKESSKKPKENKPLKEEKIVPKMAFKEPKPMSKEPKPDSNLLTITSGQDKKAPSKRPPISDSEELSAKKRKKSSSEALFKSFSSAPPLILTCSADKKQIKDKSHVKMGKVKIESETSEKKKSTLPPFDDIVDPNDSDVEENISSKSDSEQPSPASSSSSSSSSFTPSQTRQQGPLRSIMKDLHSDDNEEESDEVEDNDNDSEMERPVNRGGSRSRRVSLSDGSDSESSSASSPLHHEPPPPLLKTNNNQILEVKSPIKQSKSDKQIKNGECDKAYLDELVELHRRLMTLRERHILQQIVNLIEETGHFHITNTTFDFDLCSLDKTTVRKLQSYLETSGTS
Glyco luc inh: blocks N-linked glycosylation in D54 reporter cells. D54 ERlucT glycosylation luciferase reporter, 24 h; percent of 100 nM tunicamycin response. reporter increase, % at 12.5 µM. 360,000 compounds, 0.23% hits;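 active = mean luciferase reporter signal, scaled so untreated is 0 and the glycosylation-blocking control 100, at or above a set limit in every replicate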;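 note: luciferase carries N-glycosylation sites so blocking glycosylation raises the light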
RAD52 inh: RAD52 (human) annealing inhibition; P43351; recombinant RAD52 DNA annealing, FRET fluorescence; inhibition, % at 18.7 µM; 360,000 compounds, 0.46% hits; AID 651710;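 active = every replicate showing at least 50% inhibition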
Casp6 inh: blocks human caspase-6 cleavage activity; P55212; purified caspase-6, Z-VEID-R110 cleavage fluorescence; inhibition, % at 12.5 µM; 350,000 compounds, 0.53% hits; AID 686996;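 active = mean inhibition across replicates at least about 35%, with every replicate also reaching that limit, limit read from the data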
RAD54 inh: inhibitors of human RAD54 branch migration. Q92698. RAD54 Holliday junction branch migration, FAM/BHQ fluorescence. inhibition, % at 10.4 µM. 360,000 compounds, 0.14% hits;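 active = mean normalized replicate activity at least 40 and at least half of replicates scoring 40 or more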;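 note: inhibitors cause a drop in the FAM fluorescence signal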
A number is an active result; . = inactive; / = no result given; ! = a repeat was not active. This is a sample that favours compounds with a hit; in the whole collection about 1.2% have one here.

SMILES	MLL AF4-AF9 inh	Glyco luc inh	RAD52 inh	Casp6 inh	RAD54 inh
Oc1ccc(/C=C/c2ccc3cccc(O)c3n2)cc1Br	26	.	.	.	.
Cc1ccc(-c2ccc(C3[C@H]4CNC[C@@H]3N4C(=O)Nc3ccccc3Cl)cc2)cc1 (some centres undefined)	.	/	53!	.	/
Cc1ccc(-c2ccc([C@@H]3[C@H](CO)N4CCCCN(S(=O)(=O)c5cccc(C)c5)C[C@@H]34)cc2)cc1	.	/	69	.	.
O=C1NC(c2ccccc2)=N/C1=C/c1ccco1	.	.	.	39.2	/
COc1ccccc1-c1nc2cc3ccccc3cc2nc1-c1ccccc1	26	.	.	.	/
COc1cccc(C#Cc2ccc([C@H]3[C@@H](CO)N4C(=O)CN(C(=O)c5ccncc5)C[C@H]34)cc2)c1	.	/	.	.	/
CC(C)NC(=O)N(C)C[C@H]1OCCCC[C@@H](C)Oc2ccc(NS(C)(=O)=O)cc2C(=O)N([C@@H](C)CO)C[C@H]1C	.	/	.	.	.
Cc1cccn2c(=O)c3cc(C(=O)NCC4CCCO4)c(=N)n(CC4CCCO4)c3nc12 (centres undefined)	.	.	.	.	.
COc1ccc2c3c([nH]c2c1)[C@H](CO)N(C(=O)CN(C)C)CC31CN(Cc2ccncc2)C1	.	/	/	/	/
CCC(CNc1cc(OC)cc2cccnc12)NC1CCCCC1 (centres undefined)	55.7	.	.	70.5	/
CN1C(=O)c2cc(NC(=O)Cc3cccs3)ccc2OC[C@H]2O[C@@H](CC(=O)O)CC[C@H]21	.	/	.	.	.
COc1ccc2c3c(n(C)c2c1)[C@H](CO)N(C(=O)c1ccncc1)CC31CCN(S(C)(=O)=O)CC1	.	/	.	.	/
CCOC(=O)N1CCN(C2=C(NS(=O)(=O)c3ccccc3)C(=O)c3ccccc3C2=O)CC1	26	.	.	.	.
COc1ccc(/C=C/C(=O)c2ccc(OC)cc2OC)cc1	.	.	.	.	.
C[C@H](CO)N1C[C@H](C)[C@H](CN(C)C(=O)Cc2ccccc2)Oc2ncc(C3=CCCCC3)cc2C1=O	.	/	.	.	/
O=c1cc(Br)c(O)c(Br)cc1Br	.	.	.	91	/
Cc1noc(C)c1NC(=O)N(C)C[C@@H]1Oc2cc(C#CCC(C)C)ccc2S(=O)(=O)N([C@@H](C)CO)C[C@@H]1C	28	/	.	.	.
COc1ccc2c3c([nH]c2c1)[C@@H](CO)N(S(C)(=O)=O)CC31CCN(Cc2cccc(F)c2)CC1	27	/	/	/	/
C[C@@]12C(=O)Nc3ccc(Cl)cc3C(=O)N1[C@H]1c3ccccc3OC[C@@H]1[C@@H]2c1ccccc1	/	28	/	/	.
CN=c1scc(-c2ccco2)n1/N=C/c1ccc(O)c(O)c1	26	.	.	.	/
C[C@H](CO)N1C[C@H](C)[C@@H](CN(C)Cc2ccccc2)Oc2ccc(NC(=O)CCCCCC(=O)Nc3ccccc3N)cc2C1=O	/	29	.	/	.
COc1ccc(CN(C)C[C@@H]2OCCCC[C@@H](C)Oc3ccc(NC(=O)Nc4ccc(F)cc4)cc3C(=O)N([C@@H](C)CO)C[C@H]2C)cc1	.	/	.	.	.
C[C@@H]1CN([C@H](C)CO)C(=O)Cc2cc(NC(=O)CCC(F)(F)F)ccc2O[C@@H]1CN(C)Cc1ccc(C(=O)Nc2ccccc2N)cc1	.	/	.	.	.
COc1ccc2c3c([nH]c2c1)[C@@H](CO)N(Cc1ccccc1)CC31CCN(C(=O)c2cccnc2)CC1	.	/	.	.	/
COc1cccc(/C=N/Nc2nc(C)cc(=O)[nH]2)c1OC	.	.	.	42	.
SMILES	MLL AF4-AF9 inh	Glyco luc inh	RAD52 inh	Casp6 inh	RAD54 inh
CCOC(=O)N(O)c1ccc(C=Cc2ccccc2)cc1	.	.	.	67	/
CCC(=O)Nc1ccc2c(c1)C(=O)N(C)C[C@H](OC)[C@H](C)CN(Cc1ccccc1)[C@@H](C)CO2	.	/	.	.	.
COc1ccc2c3c(n(C)c2c1)[C@@H](CO)N(C(=O)Nc1ccc(F)cc1)CC31CN(Cc2cccnc2)C1	27	/	.	.	/
CCOc1ccccc1/C=N/N1CCN(Cc2ccccc2)CC1	28	.	.	.	.
COCCNC(=O)C[C@H]1C[C@@H]2c3cc(NC(=O)Nc4ccc(F)cc4)ccc3O[C@@H]2[C@@H](CO)O1	/	/	/	/	.
Cc1ccc(S(=O)(=O)Nc2cc(-c3nn(C)c(=O)c4ccccc34)ccc2N2CCOCC2)cc1	/	45	.	.	.
Cc1ccc([N+](=O)[O-])cc1S(=O)(=O)Nc1ccc(C(=O)N2CCN(C(=O)c3ccco3)CC2)cc1	.	.	.	54	.
COc1ccccc1/C=C/C=N/NC(=O)Cc1cccn1C	56	.	.	.	/
C[C@@H]1CN([C@@H](C)CO)C(=O)Cc2cc(NC(=O)CCCN(C)C)ccc2O[C@H]1CN(C)Cc1ccc(-c2ccccc2)cc1	.	/	77!	.	/
COc1cc(NS(=O)(=O)c2ccc(C)cc2)c2ncccc2c1	/	.	/	/	/
Nc1nc(Nc2ccccc2)nc2ccccc12	/	.	/	/	.
O=C(Nc1cccnc1Cl)c1ccc(=O)oc1	.	.	.	54	.
C[C@@H]1CN([C@H](C)CO)C(=O)c2cc(NC(=O)CCCCCC(=O)Nc3ccccc3N)ccc2O[C@@H]1CN(C)Cc1ccccc1	.	/	.	.	/
C[C@@H]1CN([C@@H](C)CO)C(=O)c2cc(NS(=O)(=O)c3ccccc3)ccc2O[C@@H]1CN(C)S(C)(=O)=O	.	/	.	.	.
C[C@H]1CN([C@@H](C)CO)S(=O)(=O)c2ccc(C#CC3CCCCC3)cc2O[C@H]1CN(C)C	.	/	53.3	.	.
Cc1cccn2c(=O)c3cc(C(=O)NCCN4CCOCC4)c(=N)n(Cc4ccc(F)cc4)c3nc12	.	.	.	.	.
C[C@@H]1CN([C@H](C)CO)C(=O)c2cc(C3=CCCCC3)cnc2O[C@H]1CN(C)C(=O)C1CCOCC1	.	/	.	.	.
Cc1ccc(-c2ccc([C@H]3[C@H]4CN(S(=O)(=O)c5cccc(C)c5)CCCCN4[C@H]3CO)cc2)cc1	.	/	.	.	.
Cc1ccc(C)c(/C=C/C(=O)c2ccccc(=O)c2O)c1	/	.	/	/	.
CCN(CC)c1ccc(CNc2ccc3c(c2)ncn3CC)cc1	45	/	.	.	/

Compound activity (PubChem)
